We go through 94 sequences from the supplement of paper PMC10338343.

± gives the standard deviation. Whole data set: some 6,600 sequences, median “pre-steady-state target cleavage rate” near 0.07, cut for the highest 2% near 0.72. The entries come from a sample that favours the highest values as a whole.

In the assay the test system is MIWI (PIWIL1) piRISC loaded with Kctd7 piRNA (30 nt). The assay is described as follows: pre-steady-state target cleavage rate (min^-1); MIWI and MILI are mouse PIWI proteins and EfPiwi is from a freshwater sponge; tags in brackets are library labels; higher = faster piRNA-guided slicing of the target. The settings on record: guide: Kctd7 piRNA 5'p-UGUUAAUCUCUCAGAGAAGGUGACAGUGAU; auxiliary factor: 500 nM mouse GTSF1. The method, boiled down:
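The pre-steady-state cleavage rate came from a burst-and-steady-state fit to pooled data from three Cleave-'n-Seq trials, in which uncleaved targets were sequenced and normalised to depth and to weakly complementary targets. Each reaction held 0.1 nM transcribed, DNA-blocked target RNA library and 1 nM active affinity-purified piRISC carrying one synthetic guide, with or without 500 nM GTSF1 partner protein, in HEPES–potassium acetate buffer at 33 °C for 0–8 or 0–960 min. k3 was capped at 0.0001 min^-1.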
For UUCAGACUCACCUUCUCUGAGAGAUUAACA, the “pre-steady-state target cleavage rate” value is 0.472 ± 0.035.

With UUCACAGUCACCUUCUCUGAGAGAUUAAGA, the “pre-steady-state target cleavage rate” value was determined as 0.137 ± 0.027.

For UAGACUAUCACCUUCUCUGAGAGAUUAACA, the “pre-steady-state target cleavage rate” value stood at 0.56 ± 0.026.

UAGUGUGACACCUUCUCUGAGAGAUUAUGA: the “pre-steady-state target cleavage rate” value was found to be 0.0202 ± 0.0074.

With UAGUGACAGUGCAUUCUCUGAGAGAUUAACA, the “pre-steady-state target cleavage rate” value is 0.0141 ± 0.0028.

For the sequence AUCACUGUCACCUGCUCUGAGAGAUUAACA, the “pre-steady-state target cleavage rate” value was determined as 0.673 ± 0.026.

In the case of AUCAUCUGUCACCUUCUCUGAGAGAUUAACA, the “pre-steady-state target cleavage rate” value was determined as 0.74 ± 0.035.

For the sequence UACAGUGUCACCAUCUCUGAGAGAUUAACA, the “pre-steady-state target cleavage rate” value stood at 0.592 ± 0.036.

As for UAGACUGUCACCUUUCUCUGAGAGAUUAACA, the “pre-steady-state target cleavage rate” value was 0.538 ± 0.039.

UAGACUGUCACCUUCUCUGAGAGAUUAAUA: the “pre-steady-state target cleavage rate” value amounted to 0.414 ± 0.035.

With UUCACUGUCUCCUUCUCUGAGAGAUUAACA, the “pre-steady-state target cleavage rate” value worked out at 0.685 ± 0.036.

Regarding UUCAACUGUCACCUUCUCUGAGAGAUUAACA, the “pre-steady-state target cleavage rate” value turned out to be 0.733 ± 0.039.

As to AUCACUGUCACCUUCACUGAGAGAUUUACA, the “pre-steady-state target cleavage rate” value was 0.511 ± 0.082.

Turning to UAGUGACUCACCUUCUUUGAGAGAUUAACA, the “pre-steady-state target cleavage rate” value turned out to be 0.196 ± 0.021.

On to UUCACAGUCACCAUCUCUGAGAGAUUAACA, for which the “pre-steady-state target cleavage rate” value is 0.747 ± 0.039.

As to ACUCACUGUCACCUUCUCUGAGAGAUUAACA, the “pre-steady-state target cleavage rate” value was 0.781 ± 0.054.

Consider UAGUCUGUCACCUUGUCUGAGAGAUUUUGA, for which the “pre-steady-state target cleavage rate” value was determined as 0.197 ± 0.06.

In the case of UUCUCUGUCACGUUCUCUGAGAGAUUAACA, the “pre-steady-state target cleavage rate” value turned out to be 0.564 ± 0.026.

For the sequence UAGACUCACACCUUCUCUGAGAGAUAUUGA, the “pre-steady-state target cleavage rate” value was found to be 0.0233 ± 0.0066.

Turning to AUCACUCGUCACCUUCUCUGAGAGAUUAACA, the “pre-steady-state target cleavage rate” value was 0.747 ± 0.043.

On to UAGUGAGUCACCUUCUCUGAGUCUUUAAGA, for which the “pre-steady-state target cleavage rate” value is 0.00546 ± 0.0039.

For UACUCUGUCACCUUCUCUGAGAGUUUAACA, the “pre-steady-state target cleavage rate” value came to 0.781 ± 0.098.

Consider UUCUCUGUCACCUUCACUGAGAGAUUAACA, for which the “pre-steady-state target cleavage rate” value stood at 0.392 ± 0.021.

For AUCACUGUCACCUUCUCUGACAGAUUAUCA, the “pre-steady-state target cleavage rate” value came to 0.0262 ± 0.0092.

For the sequence UACACUGACACCUUCUCUGUGAGAUUAACA, the “pre-steady-state target cleavage rate” value is 0.181 ± 0.019.

Turning to UUCACUGUCACCUUGUCUGAGUGAUUAACA, the “pre-steady-state target cleavage rate” value is 0.0394 ± 0.0054.

Regarding AUCACUGUCACCUUCUCUGAGAGAGUUAACA, the “pre-steady-state target cleavage rate” value came out at 0.651 ± 0.088.

With UUCACUGUCACCUUCUCUGAGAGUUUAUGA, the “pre-steady-state target cleavage rate” value was determined as 0.71 ± 0.18.

Regarding UUCACUGUCACCUUACUCUGAGAGAUUAACA, the “pre-steady-state target cleavage rate” value turned out to be 0.522 ± 0.026.

Consider UACACUGUCACCUUGUCUGAGAGAUUUACA, for which the “pre-steady-state target cleavage rate” value was 0.989 ± 0.19.

Take UUCACUGUCACCUUGCUCUGAGAGAUUAACA: the “pre-steady-state target cleavage rate” value is 0.747 ± 0.11.

As for AUCUCUGUCACCUUCUCUGAGAGAUUAACA, the “pre-steady-state target cleavage rate” value was determined as 0.713 ± 0.032.

For the sequence UAGACUGUCACCUUCUCUCAGAGAUUAACA, the “pre-steady-state target cleavage rate” value amounted to 0.154 ± 0.016.

Take AUCAAUGUCACCUUCUCUGAGAGAUUAACA: the “pre-steady-state target cleavage rate” value was 0.672 ± 0.03.

In the case of UAGUGAGUCACCUUCUGUCAGAGAUUAACA, the “pre-steady-state target cleavage rate” value came out at 0.00937 ± 0.0041.

On to UAGACUGUCACCUGCUCUGAGAGAUUAACA, for which the “pre-steady-state target cleavage rate” value came to 0.77 ± 0.043.

AUCACUGUCACCUUGACUGAGAGAUUUUGA: the “pre-steady-state target cleavage rate” value was found to be 0.839 ± 0.22.

For the sequence UACACUGACACCUUCUCUGAGAGAUUUUGA, the “pre-steady-state target cleavage rate” value is 0.0697 ± 0.019.

AUCACUGUCACCAUUCUCUGAGAGAUUAACA: the “pre-steady-state target cleavage rate” value turned out to be 0.741 ± 0.036.

On to AUCUGAGUCACCUUCUCUGAGAGAUUAACA, for which the “pre-steady-state target cleavage rate” value is 0.652 ± 0.053.

UAGUCUGUCACCUUCUCUGACAGAUUUACA: the “pre-steady-state target cleavage rate” value amounted to 0.0113 ± 0.0036.

With UACUCUGUCACCUUCUCUGAGAGAUUAACA, the “pre-steady-state target cleavage rate” value was 0.663 ± 0.03.

Turning to UUCGCUGUCACCUUCUCUGAGAGAUUAACA, the “pre-steady-state target cleavage rate” value was determined as 0.626 ± 0.04.

In the case of UUACACUGUCACCUUCUCUGAGAGAUUAACA, the “pre-steady-state target cleavage rate” value came to 0.769 ± 0.044.

Regarding AUCGACUGUCACCUUCUCUGAGAGAUUAACA, the “pre-steady-state target cleavage rate” value amounted to 0.821 ± 0.059.

As for UAGACUGUGACCUUCUCUGAGAGAUUAUCA, the “pre-steady-state target cleavage rate” value amounted to 0.246 ± 0.033.

Regarding UAGACAGUGACCUUCUCUGAGAGAUUAACA, the “pre-steady-state target cleavage rate” value worked out at 0.554 ± 0.033.

As for AUGACUGUCACCUACUCUGAGAGAUUAACA, the “pre-steady-state target cleavage rate” value was 0.736 ± 0.042.

With UAGUCUGUCACCUUCUGUCAGAGAUUAACA, the “pre-steady-state target cleavage rate” value was 0.01 ± 0.0034.

Turning to UAGUCUGUCUCCUUCUGUGAGAGAUUAACA, the “pre-steady-state target cleavage rate” value was found to be 0.536 ± 0.028.

In the case of UAUACUGUCACCUUCUCUGAGAGAUUAACA, the “pre-steady-state target cleavage rate” value came to 0.767 ± 0.047.

For UAGUGACAGUCCUUCUCUGAGAGUAUUAACA, the “pre-steady-state target cleavage rate” value is 0.0116 ± 0.0023.

UACUACUGUCACCUUCUCUGAGAGAUUAACA: the “pre-steady-state target cleavage rate” value amounted to 0.694 ± 0.032.

For UAGUCUGUCACCUUCUCUGAGACAUAAACA, the “pre-steady-state target cleavage rate” value worked out at 0.0237 ± 0.0074.

As to UUCACUGUCAGGUUCUCUGAGAGAUUAUGA, the “pre-steady-state target cleavage rate” value was found to be 0.0127 ± 0.003.

UUCCUGUCACCUUCUCUGAGAGAUUAACA: the “pre-steady-state target cleavage rate” value was 0.633 ± 0.037.

UAGUGACAGACCCUUCUCUGAGAGAUUAACA: the “pre-steady-state target cleavage rate” value amounted to 0.0893 ± 0.016.

For the sequence UAGUGACUCUGCUUCUCUGAGAGAUUAACA, the “pre-steady-state target cleavage rate” value turned out to be 0.00843 ± 0.0019.

In the case of UACACUGUCUCCUUCUCUGAGAGAUUAACA, the “pre-steady-state target cleavage rate” value came to 0.599 ± 0.034.

Consider AACACUGUCACCUUCUCUGAGAGAUAUUGA, for which the “pre-steady-state target cleavage rate” value came to 0.0742 ± 0.021.

For UAGUGACUCACGUUCUCUGACAGAUUAACA, the “pre-steady-state target cleavage rate” value was 0.00367 ± 0.0032.

For the sequence UACACUGUCACUUCUCUGAGAGAUUAACA, the “pre-steady-state target cleavage rate” value worked out at 0.577 ± 0.038.

Take UAGAGUGUCAGCUUCUCUGAGAGAUUAACA: the “pre-steady-state target cleavage rate” value was 0.772 ± 0.044.

Consider AUCACUGUCACUCUUCUCUGAGAGAUUAACA, for which the “pre-steady-state target cleavage rate” value turned out to be 0.53 ± 0.035.

Consider AUCACUGUCACCGUCUCUGAGAGAUUAACA, for which the “pre-steady-state target cleavage rate” value stood at 0.608 ± 0.038.

Regarding AUCACUGUACACCUUCUCUGAGAGAUUAACA, the “pre-steady-state target cleavage rate” value is 0.8 ± 0.055.

In the case of UACACUCACACCUUCUCUGAGAGAUAUUGA, the “pre-steady-state target cleavage rate” value was found to be 0.0241 ± 0.012.

For UAGUCUGUCACCAUCUCUGAGAGAUAAACA, the “pre-steady-state target cleavage rate” value worked out at 0.246 ± 0.025.

In the case of AUCACUGUCACCAUCUCUGAGAGAUUAAGA, the “pre-steady-state target cleavage rate” value turned out to be 0.184 ± 0.032.

Take UUCACUGUCACCAUUCUCUGAGAGAUUAACA: the “pre-steady-state target cleavage rate” value was determined as 0.725 ± 0.029.

In the case of UAGACUGUCACCAUUCUCUGAGAGAUUAACA, the “pre-steady-state target cleavage rate” value is 0.792 ± 0.055.

As to UAGACUCACACCUUCUCUGAGAGAUUAUGA, the “pre-steady-state target cleavage rate” value was determined as 0.0733 ± 0.015.

Consider AUCACUGUCAACUUCUCUGAGAGAUUAACA, for which the “pre-steady-state target cleavage rate” value came out at 0.793 ± 0.045.

For UACUGUGUCACCUUCUCUGAGAGAUUAACA, the “pre-steady-state target cleavage rate” value is 0.63 ± 0.027.

Turning to UAGUGAGUCACCUUGCUCUGAGAGAUUAACA, the “pre-steady-state target cleavage rate” value was 0.332 ± 0.07.

As for UACACUGUACACCUUCUCUGAGAGAUUAACA, the “pre-steady-state target cleavage rate” value was 0.623 ± 0.03.

For UAGUCUGUCACCUUCACUGAGAGAUUAACA, the “pre-steady-state target cleavage rate” value was 0.39 ± 0.02.

AUCACUGUCACAUUCUCUGAGAGAUUAACA: the “pre-steady-state target cleavage rate” value amounted to 0.799 ± 0.035.

Consider UUGACUGUCACCUUCUCUGUGAGAUUAACA, for which the “pre-steady-state target cleavage rate” value is 0.267 ± 0.011.

As for AUCACUGUCACCUAGUCUGAGAGAUUUUGA, the “pre-steady-state target cleavage rate” value came out at 0.0964 ± 0.023.

On to UAGACUGUCACCUUUCUGAGAGAUUAACA, for which the “pre-steady-state target cleavage rate” value came out at 0.5 ± 0.033.

Regarding AUGACUGUCUCCUUCUCUGAGAGAUUAACA, the “pre-steady-state target cleavage rate” value came to 0.623 ± 0.037.

Take UAGACUGUCAACUUCUCUGAGAGAUUAACA: the “pre-steady-state target cleavage rate” value is 0.726 ± 0.049.

With UAGCCUGUCACCUUCUCUGAGAGAUUAACA, the “pre-steady-state target cleavage rate” value turned out to be 0.752 ± 0.056.

Regarding UACACUGUCACGUUCUCUGUGAGAUUAACA, the “pre-steady-state target cleavage rate” value turned out to be 0.233 ± 0.014.

Take AUCACUGUCACCUUUUCUGAGAGAUUAACA: the “pre-steady-state target cleavage rate” value came out at 0.748 ± 0.029.

For the sequence UAGUGACAGUCCUUCUCUGAGAGAUUAAACA, the “pre-steady-state target cleavage rate” value is 0.0368 ± 0.0052.

Consider UAGUGACACACCAUCUCUGAGAGAUUAACA, for which the “pre-steady-state target cleavage rate” value is 0.274 ± 0.027.

For UACACUGUCACAUUCUCUGAGAGAUUAACA, the “pre-steady-state target cleavage rate” value is 0.676 ± 0.036.

Take AUCACUGCCACCUUCUCUGAGAGAUUAACA: the “pre-steady-state target cleavage rate” value amounted to 0.773 ± 0.044.

With CUCACUGUCACCUUCUCUGAGAGAUUAACA, the “pre-steady-state target cleavage rate” value was found to be 0.714 ± 0.031.

UUCACUGUCAGCUUCUCUGAGAGAUUAACA: the “pre-steady-state target cleavage rate” value was found to be 0.723 ± 0.032.

With UAGACAGUCACCAUCUCUGAGAGAUUAACA, the “pre-steady-state target cleavage rate” value amounted to 0.68 ± 0.042.

With AUCACUGUCACCUUGUCUGAGAGUUUAACA, the “pre-steady-state target cleavage rate” value stood at 0.745 ± 0.15.
